± gives the standard deviation of the averaged measurements. Of roughly 5,400 targets only a part is listed; those with the largest changes were picked by preference.
Compound: Nc1nc2c(ncn2[C@@H]2O[C@H](COP(=O)(O)OP(=O)(O)OP(=O)(O)O)[C@@H](O)[C@H]2O)c(=O)[nH]1 [guanosine triphosphate]
Experiment: NP40-soluble protein abundance relative to vehicle (solubility fold change) (ratio); higher = more soluble protein in presence of GTP
Procedure: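 Solubility proteome profiling in Jurkat crude lysate. Lysate was treated with Mg-GTP (0.1-10 mM) for 10 min at room temperature and 3 min at 37 °C, then solubilised with 0.8% NP40 and benzonase, followed by ultracentrifugation. Proteins were quantified by TMT10 LC-MS/MS; the value is the NP40-soluble abundance relative to the NP40-processed vehicle, from 3 independent experiments.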

UniProt Q96GM5, sequence (Q96GM5 whole entry): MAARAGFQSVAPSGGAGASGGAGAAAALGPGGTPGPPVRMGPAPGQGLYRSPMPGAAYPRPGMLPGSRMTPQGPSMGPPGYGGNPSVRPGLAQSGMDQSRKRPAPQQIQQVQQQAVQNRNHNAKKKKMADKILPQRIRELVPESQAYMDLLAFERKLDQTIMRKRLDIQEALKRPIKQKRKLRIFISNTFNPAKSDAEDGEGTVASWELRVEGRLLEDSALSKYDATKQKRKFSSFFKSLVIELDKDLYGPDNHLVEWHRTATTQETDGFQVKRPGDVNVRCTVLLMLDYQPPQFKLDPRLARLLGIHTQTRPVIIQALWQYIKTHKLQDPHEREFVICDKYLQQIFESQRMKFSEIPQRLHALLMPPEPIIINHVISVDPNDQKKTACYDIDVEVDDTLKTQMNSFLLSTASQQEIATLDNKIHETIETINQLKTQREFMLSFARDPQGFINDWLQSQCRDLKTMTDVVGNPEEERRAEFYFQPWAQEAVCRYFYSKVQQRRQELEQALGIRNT
UniProt Q9H6E4, sequence (Q9H6E4 whole entry): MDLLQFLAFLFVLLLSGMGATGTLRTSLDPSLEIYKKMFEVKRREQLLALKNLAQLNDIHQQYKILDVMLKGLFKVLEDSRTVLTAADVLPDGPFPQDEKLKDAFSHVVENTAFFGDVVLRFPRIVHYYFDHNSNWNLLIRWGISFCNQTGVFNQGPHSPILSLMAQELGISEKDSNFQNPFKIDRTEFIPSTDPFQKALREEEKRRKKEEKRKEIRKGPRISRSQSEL
UniProt Q9Y5K8, sequence (Q9Y5K8 whole entry): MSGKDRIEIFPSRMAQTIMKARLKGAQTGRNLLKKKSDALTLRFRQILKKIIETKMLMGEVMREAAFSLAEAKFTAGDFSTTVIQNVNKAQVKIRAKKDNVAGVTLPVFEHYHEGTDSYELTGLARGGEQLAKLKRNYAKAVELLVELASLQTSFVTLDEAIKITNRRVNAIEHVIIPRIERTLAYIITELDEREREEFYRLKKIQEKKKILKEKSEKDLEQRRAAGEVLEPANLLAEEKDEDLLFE
UniProt Q9NX05, sequence (Q9NX05 whole entry): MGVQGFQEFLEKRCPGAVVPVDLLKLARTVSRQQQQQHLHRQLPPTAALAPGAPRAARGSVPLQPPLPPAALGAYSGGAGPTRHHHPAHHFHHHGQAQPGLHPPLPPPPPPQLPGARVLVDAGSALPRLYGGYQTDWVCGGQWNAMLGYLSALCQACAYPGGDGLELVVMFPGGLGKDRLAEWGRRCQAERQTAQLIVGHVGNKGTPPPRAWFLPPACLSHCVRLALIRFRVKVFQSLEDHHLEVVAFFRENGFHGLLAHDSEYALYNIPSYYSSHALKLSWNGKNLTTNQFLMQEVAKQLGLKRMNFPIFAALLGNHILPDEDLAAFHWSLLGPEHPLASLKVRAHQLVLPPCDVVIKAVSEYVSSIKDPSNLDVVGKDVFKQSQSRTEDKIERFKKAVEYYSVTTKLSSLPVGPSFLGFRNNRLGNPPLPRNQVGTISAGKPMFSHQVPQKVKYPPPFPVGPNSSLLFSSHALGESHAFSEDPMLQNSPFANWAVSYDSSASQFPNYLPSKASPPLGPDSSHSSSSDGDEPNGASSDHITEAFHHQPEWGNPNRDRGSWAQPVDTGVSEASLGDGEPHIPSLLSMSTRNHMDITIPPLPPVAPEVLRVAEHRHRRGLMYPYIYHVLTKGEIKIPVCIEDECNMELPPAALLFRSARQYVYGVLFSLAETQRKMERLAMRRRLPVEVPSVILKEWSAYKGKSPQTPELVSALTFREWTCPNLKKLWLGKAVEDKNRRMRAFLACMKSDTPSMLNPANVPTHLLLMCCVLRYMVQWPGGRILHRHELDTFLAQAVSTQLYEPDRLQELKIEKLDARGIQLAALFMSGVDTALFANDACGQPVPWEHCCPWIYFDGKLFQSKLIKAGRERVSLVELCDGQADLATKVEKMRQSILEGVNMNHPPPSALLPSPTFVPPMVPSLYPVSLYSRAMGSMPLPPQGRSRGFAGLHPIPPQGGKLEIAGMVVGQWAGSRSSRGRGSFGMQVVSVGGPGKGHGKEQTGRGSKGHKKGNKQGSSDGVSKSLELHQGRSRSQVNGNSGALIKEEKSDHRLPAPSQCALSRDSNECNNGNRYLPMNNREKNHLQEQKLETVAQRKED
UniProt Q9ULV4, sequence (Q9ULV4 whole entry): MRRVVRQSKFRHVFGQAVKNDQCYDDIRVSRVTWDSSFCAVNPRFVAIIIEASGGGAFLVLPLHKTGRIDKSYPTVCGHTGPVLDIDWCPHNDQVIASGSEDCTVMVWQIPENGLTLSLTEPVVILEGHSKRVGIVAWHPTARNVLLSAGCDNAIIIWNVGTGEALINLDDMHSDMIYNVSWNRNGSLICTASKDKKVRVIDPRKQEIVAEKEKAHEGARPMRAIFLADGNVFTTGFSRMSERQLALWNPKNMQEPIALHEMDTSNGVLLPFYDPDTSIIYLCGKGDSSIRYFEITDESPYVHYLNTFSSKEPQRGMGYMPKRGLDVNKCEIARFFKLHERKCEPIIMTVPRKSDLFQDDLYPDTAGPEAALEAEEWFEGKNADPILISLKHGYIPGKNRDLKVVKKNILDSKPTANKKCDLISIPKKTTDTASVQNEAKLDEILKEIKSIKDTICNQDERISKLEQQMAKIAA

Target	NP40-soluble protein abundance (concentration: 0.1mM)	NP40-soluble protein abundance (concentration: 0.5mM)	NP40-soluble protein abundance (concentration: 1mM)	NP40-soluble protein abundance (concentration: 2mM)	NP40-soluble protein abundance (concentration: 4mM)	NP40-soluble protein abundance (concentration: 6mM)	NP40-soluble protein abundance (concentration: 8mM)	NP40-soluble protein abundance (concentration: 10mM)
ATP6V1D (UniProt Q9Y5K8)	1.04 ± 0.016	1.06 ± 0.03	1.04 ± 0.03	1.06 ± 0.022	1.056 ± 0.0052	1.03 ± 0.05	1.02 ± 0.045	0.992 ± 0.018
CCDC134 (UniProt Q9H6E4)	0.934 ± 0.071	0.893 ± 0.1	0.944 ± 0.089	0.911 ± 0.087	0.905 ± 0.077	0.881 ± 0.084	0.869 ± 0.1	0.86 ± 0.091
SMARCD1 (UniProt Q96GM5)	1.06 ± 0.036	1.11 ± 0.065	1.09 ± 0.089	1.18 ± 0.16	1.18 ± 0.17	1.18 ± 0.19	1.15 ± 0.18	1.16 ± 0.17
UniProt Q9ULV4|Q9ULV4-2|Q9ULV4-3	0.986 ± 0.021	1.11 ± 0.089	1.16 ± 0.088	1.26 ± 0.17	1.42 ± 0.22	1.53 ± 0.3	1.67 ± 0.33	1.74 ± 0.36
FAM120C (UniProt Q9NX05)	1 ± 0.021	1.04 ± 0.017	1.04 ± 0.036	1.09 ± 0.065	1.12 ± 0.068	1.18 ± 0.077	1.25 ± 0.08	1.25 ± 0.061
